Calls of active or inactive are those of the source. Unless noted, the rule behind the calls is not given here.
How the values were obtained:
[1] = system: Wnt5a (protein binding on small-molecule microarray); assay: Wnt5a binders on small-molecule microarray, primary screen, biophysical, 635/667 nm fluorescence (AID 1142); settings: 635 nm fluorescence, higher = more signal;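 note: fluorescence read at 667 nm with signal to noise per printed feature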
[2] = cell viability in Huh7 cells, primary screen, cytotoxicity control for HCV replication inhibitor project, CellTiter-Glo luminescence, basal, 48 h (AID 1143); settings: Huh7 HCV replicon, higher = more signal, called active from +8 up or from −8 down;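 note: Huh7 hepatoma cells carrying a hepatitis C replication reporter with no stimulus; test concentration not given here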
[3] = P. aeruginosa biofilm formation inhibitors, primary screen, PAO1 strain, BacTiter-Glo luminescence, LB-PBS (AID 1144); settings: 12 h, higher = more signal
[4] = CREB reporter modulators without forskolin, primary screen, cell-based, PC12, CRE-LacZ reporter, unstimulated (AID 1145); settings: no forskolin, luminescence, 4.5 h, higher = more signal, called active from +8 up or from −8 down
[5] = CREB reporter modulators under forskolin, primary screen, cell-based, PC12, CRE-LacZ reporter, forskolin-stimulated (AID 1146); settings: luminescence, 4.5 h, higher = more signal, called active from +8 up or from −8 down;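 note: PC12 cells with 6xCRE LacZ reporter stimulated by forskolin 10 µM; beta-galactosidase reporter signal reflecting CREB driven transcription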
[6] = target: Streptavidin (Streptomyces avidinii) (UniProt P22629); assay: streptavidin binders on small-molecule microarray, primary screen, artefact control for SMM compound annotation, biophysical, 635/667 nm fluorescence (AID 1147); settings: streptavidin binding, higher = more signal;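 note: signal reflects streptavidin binding to arrayed compounds as a control protein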
[7] = small-molecule binders of probe aInhba, primary screen, biochemical, small-molecule microarray, 635/667 nm fluorescence (AID 1148); settings: higher = more signal;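 note: score merges 667nm spot fluorescence with signal-to-noise for antibody binding to printed compounds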
Torsin-1A (Homo sapiens) [8] = target: Torsin-1A (Homo sapiens) (UniProt O14656); assay: torsin A binders from cell lysate, primary screen, small-molecule microarray, wild-type, 635/667 nm (AID 1149); settings: COS7 hTOR1A-WT lysate, 635 nm fluorescence, higher = more signal
Torsin-1A (Homo sapiens) [9] = target: Torsin-1A (Homo sapiens) (UniProt O14656); assay: small-molecule binders of mutant TOR1A in lysate, primary screen, cell lysate, small-molecule microarray, COS7 lysate, 635/667 nm fluorescence (AID 1150); settings: COS7 hTOR1A mutant lysate, 635 nm fluorescence, higher = more signal;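 note: score pools 667 nm emission and signal to noise measuring lysate protein binding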
[10] = system: Sonic hedgehog protein (Shh); assay: small-molecule binders of Shh protein, primary screen, biochemical, small-molecule microarray, 635/667 nm fluorescence (AID 1151); settings: small-molecule microarray binding, 635 nm fluorescence; higher = more signal;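 note: Shh protein binding to compounds spotted on small-molecule microarray slides; score combines spot fluorescence intensity with signal-to-noise across triplicate slides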
[11] = E. coli DRC41 culture turbidity changes, primary screen, E. coli filamentation inducer project, strain DRC41, OD650, 48 h (AID 1152);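 note: E. coli MC1000 strain DRC41 lacking acrAB efflux pump and sulA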; settings: E. coli DRC41 (acrAB sulA), higher = more signal, called active from +8 up or from −8 down
[12] = small-molecule binders of probe aLefty1, primary screen, biochemical, small-molecule microarray, 635/667 nm fluorescence (AID 1153); settings: higher = more signal;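 note: score merges spot fluorescence with signal-to-noise ratio from the scanned slide images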
[13] = PSAC antagonists in infected red cells, primary screen, cell-based, P. falciparum Indochina, OD700, 1 h (AID 1154); settings: P. falciparum Indochina infected RBC osmotic lysis, higher = more signal, called active from +8 up or from −8 down
[14] = PSAC antagonists in infected red cells, primary screen, cell-based, P. falciparum Indochina, OD700, 2 h (AID 1155);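 note: lysis reports solute entry through the parasite surface anion channel PSAC; channel blockers reduce lysis of infected cells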; settings: P. falciparum Indochina infected erythrocytes, osmotic lysis OD700; higher = more signal, called active from +8 up or from −8 down
[15] = osmotic lysis modulators in infected erythrocytes, primary screen, PSAC antagonist project, cell-based, P. falciparum Indochina, OD700, 3 h (AID 1156); settings: higher = more signal, called active from +8 up or from −8 down
[16] = PSAC antagonists in infected red cells, primary screen, cell-based, P. falciparum Indochina, OD700, 18 h (AID 1157); settings: P. falciparum Indochina infected erythrocytes, osmotic lysis OD700, 18 h; higher = more signal, called active from +8 up or from −8 down
[17] = modulators of S6 phosphorylation in cells, primary screen, cell-based, A549, cytoblot, luminescence, serum-stimulated (AID 1158); settings: A549 phospho-S6 cytoblot, 5 h, higher = more signal;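 note: serum-stimulated A549 lung adenocarcinoma cells; signal is phosphorylated S6 detected by cytoblot immunostaining with HRP secondary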
[18] = target: NADPH oxidase 2 (Homo sapiens) (UniProt P04839); assay: NOX2-dependent H2O2 signal modulators, primary screen, NOX inhibitor project, cell-based, HEK293-NOX2, PMA-stimulated, Amplex Red fluorescence (AID 1159); settings: 45 min, higher = more signal, called active from +8 up or from −8 down; note: test concentration not given here
[19] = target: NADPH oxidase 4 (Homo sapiens) (UniProt Q9NPH5); assay: NOX4-dependent H2O2 signal modulators, primary screen, NOX inhibitor project, cell-based, HEK293-NOX4, tetracycline-induced, Amplex Red fluorescence (AID 1160); settings: 45 min, higher = more signal, called active from +8 up or from −8 down
[20] = target: NADPH oxidase 5 (Homo sapiens) (UniProt Q96PH1); assay: NOX5-dependent H2O2 signal modulators, primary screen, NOX inhibitor project, cell-based, HEK293-NOX5, Amplex Red fluorescence (AID 1161); settings: HEK293-NOX5, ionomycin, 45 min, higher = more signal
NADPH oxidase 5 (Homo sapiens), sequence (Q96PH1 whole entry, looked up): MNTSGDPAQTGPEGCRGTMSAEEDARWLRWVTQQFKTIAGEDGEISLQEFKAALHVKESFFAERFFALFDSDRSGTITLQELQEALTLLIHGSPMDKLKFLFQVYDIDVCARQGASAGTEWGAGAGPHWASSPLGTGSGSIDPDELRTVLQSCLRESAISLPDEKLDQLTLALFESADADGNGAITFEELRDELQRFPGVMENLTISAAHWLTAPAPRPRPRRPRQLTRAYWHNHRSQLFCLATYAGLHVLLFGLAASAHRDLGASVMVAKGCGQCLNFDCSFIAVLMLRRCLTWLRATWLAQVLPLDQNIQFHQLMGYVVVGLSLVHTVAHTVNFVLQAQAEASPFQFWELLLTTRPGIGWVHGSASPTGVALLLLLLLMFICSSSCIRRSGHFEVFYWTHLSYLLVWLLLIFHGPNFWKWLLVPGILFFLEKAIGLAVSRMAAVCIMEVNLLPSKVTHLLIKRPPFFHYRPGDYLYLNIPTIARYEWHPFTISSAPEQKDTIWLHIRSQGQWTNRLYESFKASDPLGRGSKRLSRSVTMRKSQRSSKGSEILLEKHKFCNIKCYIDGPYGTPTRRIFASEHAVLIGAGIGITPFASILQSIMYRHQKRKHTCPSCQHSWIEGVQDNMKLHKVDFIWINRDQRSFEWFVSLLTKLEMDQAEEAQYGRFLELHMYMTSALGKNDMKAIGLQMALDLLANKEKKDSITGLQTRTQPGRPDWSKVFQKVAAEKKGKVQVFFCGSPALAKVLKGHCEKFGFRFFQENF

Streptavidin (Streptomyces avidinii), sequence (P22629 whole entry, looked up): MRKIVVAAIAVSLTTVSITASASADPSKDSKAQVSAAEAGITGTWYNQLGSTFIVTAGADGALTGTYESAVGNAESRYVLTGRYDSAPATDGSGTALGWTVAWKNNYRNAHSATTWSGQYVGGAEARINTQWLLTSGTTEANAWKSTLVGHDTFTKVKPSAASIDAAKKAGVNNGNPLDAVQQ
NADPH oxidase 4 (Homo sapiens), sequence (Q9NPH5 whole entry, looked up): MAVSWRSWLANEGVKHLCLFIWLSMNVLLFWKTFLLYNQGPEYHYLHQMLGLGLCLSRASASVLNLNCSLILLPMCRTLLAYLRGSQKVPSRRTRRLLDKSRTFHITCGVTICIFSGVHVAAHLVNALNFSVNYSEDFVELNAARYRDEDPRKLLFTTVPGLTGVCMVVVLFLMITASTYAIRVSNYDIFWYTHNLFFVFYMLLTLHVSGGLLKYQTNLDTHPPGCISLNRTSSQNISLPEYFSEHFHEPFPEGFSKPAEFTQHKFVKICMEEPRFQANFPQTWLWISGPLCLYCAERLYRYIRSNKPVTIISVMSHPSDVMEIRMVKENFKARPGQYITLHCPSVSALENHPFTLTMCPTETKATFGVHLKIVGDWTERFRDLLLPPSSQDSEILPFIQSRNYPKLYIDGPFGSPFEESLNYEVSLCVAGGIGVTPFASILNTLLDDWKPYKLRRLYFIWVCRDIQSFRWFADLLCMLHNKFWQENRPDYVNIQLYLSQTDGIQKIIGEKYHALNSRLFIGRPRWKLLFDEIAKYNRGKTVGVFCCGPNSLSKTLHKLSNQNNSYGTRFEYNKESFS
Torsin-1A (Homo sapiens), sequence (O14656 whole entry, looked up): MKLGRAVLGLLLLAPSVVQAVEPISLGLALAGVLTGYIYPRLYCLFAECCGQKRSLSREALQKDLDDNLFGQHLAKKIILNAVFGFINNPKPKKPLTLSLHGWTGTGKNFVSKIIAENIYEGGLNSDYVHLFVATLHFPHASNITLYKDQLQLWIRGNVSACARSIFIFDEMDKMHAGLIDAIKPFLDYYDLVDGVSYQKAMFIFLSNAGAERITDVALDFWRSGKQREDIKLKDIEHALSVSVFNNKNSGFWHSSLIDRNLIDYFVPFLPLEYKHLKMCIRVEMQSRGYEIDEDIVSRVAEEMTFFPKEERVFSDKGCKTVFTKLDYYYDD
NADPH oxidase 2 (Homo sapiens), sequence (P04839 whole entry, looked up): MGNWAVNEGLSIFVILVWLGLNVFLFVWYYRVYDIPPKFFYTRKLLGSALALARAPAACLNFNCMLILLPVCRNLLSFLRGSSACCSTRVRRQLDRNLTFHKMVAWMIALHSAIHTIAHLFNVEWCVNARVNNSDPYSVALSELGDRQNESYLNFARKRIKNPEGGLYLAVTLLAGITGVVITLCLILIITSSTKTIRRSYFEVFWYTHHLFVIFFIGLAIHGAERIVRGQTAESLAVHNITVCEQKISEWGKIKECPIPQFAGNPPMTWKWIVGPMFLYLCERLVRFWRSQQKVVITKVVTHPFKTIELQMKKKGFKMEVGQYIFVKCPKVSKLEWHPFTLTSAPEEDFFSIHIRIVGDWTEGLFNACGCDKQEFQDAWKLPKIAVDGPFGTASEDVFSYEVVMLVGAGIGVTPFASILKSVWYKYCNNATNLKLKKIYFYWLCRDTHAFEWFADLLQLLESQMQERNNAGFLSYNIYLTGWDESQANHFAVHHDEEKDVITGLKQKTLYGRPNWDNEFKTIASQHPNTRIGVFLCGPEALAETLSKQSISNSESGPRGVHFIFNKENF

COc1ccc(NN2C(C(O)c3ccc(I)cc3)C=CC3C(=O)N(C4CCCCC4)C(=O)C32)cc1 (stereo not given)
composite z-score [1]: 0.404 | z-score [2]: -1.7 (inactive) | z-score [3]: -2.03 (inactive) | z-score [4]: 0.435 (inactive) | z-score [5]: -0.469 (inactive) | composite z-score [6]: 1.34 | composite z-score [7]: 0.253 | composite z-score (Torsin-1A (Homo sapiens) [8]): 0.237 | composite z-score (Torsin-1A (Homo sapiens) [9]): 0.51 | composite z-score [10]: 1.3 | z-score [11]: -0.111 (inactive) | composite z-score [12]: 0.425 | z-score [13]: 3.84 (inactive) | z-score [14]: 1.16 (inactive) | z-score [15]: -0.0985 (inactive) | z-score [16]: 0.706 (inactive) | z-score [17]: -0.569 | z-score [18]: 0.0194 (inactive) | z-score [19]: -0.672 (inactive) | z-score [20]: -1.16

COC(=O)[C@@]1(Cc2ccccc2)[C@H]2c3cc(C(=O)N(C)C)n(CCO)c3C[C@H]2CN1C(=O)c1ccccc1
composite z-score [1]: 0.518 | z-score [2]: 0.254 (inactive) | z-score [3]: 0.409 (inactive) | z-score [4]: 0.583 (inactive) | z-score [5]: -0.609 (inactive) | composite z-score [6]: 2.16 | composite z-score [7]: 0.329 | composite z-score (Torsin-1A (Homo sapiens) [8]): -0.212 | composite z-score (Torsin-1A (Homo sapiens) [9]): 0.133 | composite z-score [10]: -0.611 | z-score [11]: -1.65 (inactive) | composite z-score [12]: 0.188 | z-score [13]: -0.469 (inactive) | z-score [14]: 0.19 (inactive) | z-score [15]: -0.0157 (inactive) | z-score [16]: 0.57 (inactive) | z-score [17]: -0.935 | z-score [18]: 0.714 (inactive) | z-score [19]: 0.111 (inactive) | z-score [20]: -0.912

CN(C)CCCC[C@@H]1NC(=O)[C@@H]2C[C@H](C(=O)NCCCCCCNC(=O)CS)[C@H](c3ccc(O)cc3)N2C1=O
composite z-score [1]: 0.412 | z-score [2]: -0.211 (inactive) | z-score [3]: -0.525 (inactive) | z-score [4]: 0.549 (inactive) | z-score [5]: 0.375 (inactive) | composite z-score [6]: -0.406 | composite z-score [7]: 0.257 | composite z-score (Torsin-1A (Homo sapiens) [8]): 0.71 | composite z-score (Torsin-1A (Homo sapiens) [9]): 0.702 | composite z-score [10]: 1.62 | z-score [11]: -1.05 (inactive) | composite z-score [12]: 0.0013 | z-score [13]: 1.19 (inactive) | z-score [14]: 0.284 (inactive) | z-score [15]: -1.22 (inactive) | z-score [16]: 0.0814 (inactive) | z-score [17]: 0.58 | z-score [18]: 0.559 (inactive) | z-score [19]: 0.781 (inactive) | z-score [20]: 0.873

CC=CC(O)C1C=CC2C(=O)NC(=O)C2N1Nc1ccc(Cl)cc1Cl (stereo not given)
composite z-score [1]: -0.242 | z-score [2]: 0.323 (inactive) | z-score [3]: 0.101 (inactive) | z-score [4]: -0.133 (inactive) | z-score [5]: 0.467 (inactive) | composite z-score [6]: 0.0171 | composite z-score [7]: -0.176 | composite z-score (Torsin-1A (Homo sapiens) [8]): 0.34 | composite z-score (Torsin-1A (Homo sapiens) [9]): 0.0964 | composite z-score [10]: 0.443 | z-score [11]: -1.56 (inactive) | composite z-score [12]: 0.169 | z-score [13]: 0.76 (inactive) | z-score [14]: 0.786 (inactive) | z-score [15]: 0.0682 (inactive) | z-score [16]: 1.29 (inactive) | z-score [17]: -0.637 | z-score [18]: -1.35 (inactive) | z-score [19]: -4.61 (inactive) | z-score [20]: -3.02

CCCCCCc1nc(Cc2cc(OC)c(OC)c(OC)c2)cc2c1[Si](C(C)C)(C(C)C)O[C@H]2c1ccccc1
composite z-score [1]: -0.0493 | z-score [2]: -2.1 (inactive) | z-score [3]: 0.129 (inactive) | z-score [4]: 0.367 (inactive) | z-score [5]: 0.0748 (inactive) | composite z-score [6]: 0.0406 | composite z-score [7]: -0.154 | composite z-score (Torsin-1A (Homo sapiens) [8]): 0.128 | composite z-score (Torsin-1A (Homo sapiens) [9]): -0.155 | composite z-score [10]: 1.19 | z-score [11]: -1.42 (inactive) | composite z-score [12]: 0.092 | z-score [13]: 0.612 (inactive) | z-score [14]: 0.482 (inactive) | z-score [15]: 0.491 (inactive) | z-score [16]: -0.23 (inactive) | z-score [17]: -0.147 | z-score [18]: -0.472 (inactive) | z-score [19]: -0.137 (inactive) | z-score [20]: -1.73
